Gal4-VP16 FLuc: VP16 counterscreen qHTS for inhibitors of ROR gamma transcriptional activity | AID 2546, 2010 | Potency, µM (highest dose often 53.6 µM), most hits filed as inhibitors | Drosophila S2 Gal4-VP16 UAS-luciferase, luminescence, 20 h | hit rate 3.5% among 310,000;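 further: Gal4-VP16 expression switched on by copper sulfate through the metallothionein promoter; nearly all actives have a fitted effect of over 50% in size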
KB-V1 cytotox: qHTS assay for MDR1-selective chemotherapeutics: Primary screen using the drug-selected MDR subline cells KB-V1. KB-V1 MDR cells viability, CellTiter-Glo, 72 h. hit rate 3.4% among 400,000. AID 1347076, 2019. Potency, µM (doses to about 46.1 µM), actives largely listed as cytotoxic; further: nearly all actives have a fitted effect of over 60% in size
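Drug-selected KB-V1 cells, grown in DMEM lacking phenol red with 10% FBS, receive compound titrations; after three days at 37 degrees C, surviving cell ATP is quantified by CellTiter-Glo luminescence and responses normalized and curve-fitted.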
MCF10A rerep: A quantitative high throughput screen for small molecules that induce DNA re-replication in MCF 10a normal breast cells; MCF 10A DNA re-replication, Hoechst nuclear intensity, 48 h; Potency, µM (series often up to 46.1 µM), actives largely listed as activators; hit rate 2.9% among 350,000; AID 624296, 2012; further: nearly all actives have a fitted effect of over 50% in size
RORgamma inh: qHTS for inhibitors of ROR gamma transcriptional activity. Nuclear receptor ROR-gamma (Mus musculus), P51450. Drosophila S2 Gal4-RORgamma UAS-luciferase reporter, 20 h. Potency, µM (doses to about 53.6 µM), hits mostly inhibitors. hit rate 5.4% among 310,000. AID 2551, 2010; further: nearly all actives have a fitted effect of over 60% in size
Target sequence (P51450 whole entry, looked up, the tested form may be a part): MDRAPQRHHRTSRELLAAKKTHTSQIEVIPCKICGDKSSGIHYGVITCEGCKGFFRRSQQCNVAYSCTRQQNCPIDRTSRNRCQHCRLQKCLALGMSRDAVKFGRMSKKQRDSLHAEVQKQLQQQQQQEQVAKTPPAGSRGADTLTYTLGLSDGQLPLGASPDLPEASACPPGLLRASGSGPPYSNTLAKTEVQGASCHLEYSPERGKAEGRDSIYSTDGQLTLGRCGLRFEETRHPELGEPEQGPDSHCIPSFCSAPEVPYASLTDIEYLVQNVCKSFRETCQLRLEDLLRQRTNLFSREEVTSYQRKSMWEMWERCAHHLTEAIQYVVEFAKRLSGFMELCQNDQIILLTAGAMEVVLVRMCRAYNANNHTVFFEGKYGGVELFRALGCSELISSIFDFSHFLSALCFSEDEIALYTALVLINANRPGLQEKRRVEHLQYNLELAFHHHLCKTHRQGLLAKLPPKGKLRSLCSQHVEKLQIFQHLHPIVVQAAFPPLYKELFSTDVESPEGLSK
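Luciferase reporter read in Schneider cells carrying Gal4-RORγ (mouse) and UAS-Photinus luciferase; cells given compound 1 h before 700 uM copper sulfate induction, then incubated 20 h at ambient temperature.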
KB-3-1 tox: qHTS assay for MDR1-selective chemotherapeutics: Primary screen using the parental adenocarcinoma cell KB-3-1; KB-3-1 viability, CellTiter-Glo ATP luminescence, 72 h; Potency, µM (top dose mostly 46.1 µM), usual class: cytotoxic; hit rate 1.4% among 400,000; AID 1347075, 2019; further: nearly all actives have a fitted effect of over 60% in size
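Using CellTiter-Glo luminescence, growth of non-resistant KB-3-1 adenocarcinoma cells is assessed 72 h after pin-tool compound addition at 37 °C. Normalized responses across the concentration series yield fitted curves.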
SW480 rereplic: A quantitative high throughput screen for small molecules that induce DNA re-replication in SW480 colon adenocarcinoma cells | SW480 DNA re-replication, Hoechst DNA content imaging, 48 h | Potency, µM (doses to about 46.1 µM), most hits filed as activators | hit rate 1.8% among 340,000 | AID 624297, 2012; further: nearly all actives have a fitted effect of over 55% in size
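250 cells/well; 23 nL cpd via pin tool; 48 hr, 37 C, 5% CO2; Hoechst 40 min; imager read of total nuclear intensity, ex 405/em 500-530 nm.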
Numbers stand for hits; [ ] = another dose, or the depositor's remark. Sampled rows, rich in hits. Any-hit rate of the full collection: about 10%. The call rests on the fitted dose curve; in most records, active means well fitted curve in the direction sought with a large enough effect; inconclusive means small, poorly fitted or top-dose-only effect, or another doubt; inactive means no such curve, though single readings can be large; an effect the other way counts as inactive or inconclusive.

What do the screens show for `Cc1ccc(NC(=O)c2ccncc2)cc1S(=O)(=O)N(C)C`?
Gal4-VP16 FLuc: inactive; KB-V1 cytotox: inactive; MCF10A rerep: inactive; RORgamma inh: inconclusive; KB-3-1 tox: inactive; SW480 rereplic: inactive

What do the screens show for `Cc1ccccc1NC(=O)c1ccc(CN2CCc3ccccc3C2)cc1`?
Gal4-VP16 FLuc: inactive[0.365 µM]; KB-V1 cytotox: inconclusive; MCF10A rerep: inconclusive; RORgamma inh: inactive; KB-3-1 tox: 10µM; SW480 rereplic: inactive

Results for CCOC(=O)c1c(C)oc(=O)c(CC)c1O ?
KB-V1 cytotox: inactive; KB-3-1 tox: inactive

What do the screens show for `O=C(/C=C/c1ccco1)Nc1ccc(-c2nc3ccccc3[nH]2)cc1`?
Gal4-VP16 FLuc: inactive; KB-V1 cytotox: inactive; MCF10A rerep: 2.6µM; RORgamma inh: inactive; KB-3-1 tox: inconclusive; SW480 rereplic: inconclusive

How did CSc1ncc(C(=O)Nc2cc(C)cc(C)c2)c(-c2ccccc2)n1 do in these assays?
KB-V1 cytotox: inactive; KB-3-1 tox: inactive

What do the screens show for `CCOC(=O)/C(=N/Nc1ccccc1)Sc1nnc(CCc2ccccc2)n1-c1ccccc1`?
Gal4-VP16 FLuc: 7.08µM; KB-V1 cytotox: inconclusive; MCF10A rerep: inactive; RORgamma inh: 4.47µM; KB-3-1 tox: inactive; SW480 rereplic: inactive

Results for COc1ccc(S(=O)(=O)N(C)C[C@@H]2Oc3cc(C#CC4CCCCC4)ccc3S(=O)(=O)N([C@@H](C)CO)C[C@@H]2C)cc1 ?
KB-V1 cytotox: inactive; KB-3-1 tox: inconclusive

Results for CN(Cc1ccccc1)C(=O)c1cccc(NC(=O)c2nsc3ccccc23)c1 ?
KB-V1 cytotox: inactive; KB-3-1 tox: inactive

Results for CN1CCCC(C)(C(=O)Nc2ccc(-n3cccc3)cc2)C1 (centres undefined) ?
KB-V1 cytotox: inactive; KB-3-1 tox: inactive

How did CCn1cc(C(=O)N2CCN(c3ccccc3)CC2)c(=O)c2cc(S(=O)(=O)N3CCC(C)CC3)ccc21 do in these assays?
KB-V1 cytotox: inactive; KB-3-1 tox: inactive

What do the screens show for `O=C(NCc1ccccc1)c1onc(CSc2ccc(F)cc2)c1C(=O)NCc1ccccc1`?
KB-V1 cytotox: inactive; MCF10A rerep: inactive; KB-3-1 tox: inactive; SW480 rereplic: inactive

What do the screens show for `C=CCC(c1ccccc1)N(C(C)=O)c1ccco1` (centres undefined)?
Gal4-VP16 FLuc: inactive[10 µM]; KB-V1 cytotox: inactive; MCF10A rerep: inactive; RORgamma inh: inactive; KB-3-1 tox: inactive; SW480 rereplic: inactive

Results for O=C(CC1N=C2c3ccccc3N=C(SCc3ccccc3F)N2C1=O)NCCc1ccccc1 (centres undefined) ?
KB-V1 cytotox: inactive; KB-3-1 tox: inconclusive

Results for COc1ccc(N2CCN(C(=O)c3cccc(N4C(=O)C5CC=CC(C)C5C4=O)c3)CC2)cc1 (centres undefined) ?
Gal4-VP16 FLuc: inactive; KB-V1 cytotox: 18.4µM; MCF10A rerep: inactive; RORgamma inh: inconclusive; KB-3-1 tox: inactive; SW480 rereplic: inactive

How did CN(C)c1cc[n+](CC(=O)c2ccc(OC(F)F)cc2)cc1 do in these assays?
Gal4-VP16 FLuc: inconclusive; KB-V1 cytotox: inactive; MCF10A rerep: inactive; RORgamma inh: inactive; KB-3-1 tox: 18µM; SW480 rereplic: inactive

Results for O=C(NC(=S)NCCC1=CCCCC1)c1ccccc1Br ?
Gal4-VP16 FLuc: 3.16µM; KB-V1 cytotox: inactive; MCF10A rerep: inconclusive; RORgamma inh: 3.55µM; KB-3-1 tox: inactive; SW480 rereplic: inactive

What do the screens show for `O=C(NCc1ccccc1)c1noc2c1CCCC2`?
Gal4-VP16 FLuc: inactive; KB-V1 cytotox: inconclusive; MCF10A rerep: inconclusive; RORgamma inh: inactive; KB-3-1 tox: inconclusive; SW480 rereplic: inconclusive

What do the screens show for `CCc1ccc(Nc2nnc(-n3nc(C)cc3C)c3ccccc23)cc1`?
KB-V1 cytotox: inactive; KB-3-1 tox: inactive

How did O=C(Nc1ccc2c(c1)OCO2)c1cc(-c2ccncc2)nc2ccccc12 do in these assays?
Gal4-VP16 FLuc: inactive; KB-V1 cytotox: inconclusive; MCF10A rerep: 18µM; RORgamma inh: inactive; KB-3-1 tox: inconclusive; SW480 rereplic: inconclusive

Results for CCCn1c(SCc2nc3sc(C)c(C)c3c(=O)[nH]2)nc2ccccc2c1=O ?
Gal4-VP16 FLuc: inactive; KB-V1 cytotox: 9.2µM; MCF10A rerep: inconclusive; RORgamma inh: inactive; KB-3-1 tox: inactive; SW480 rereplic: inactive

How did COc1ccc(S(=O)(=O)N2CCOC2CNC(=O)C(=O)NCCc2ccccc2OC)cc1 (centres undefined) do in these assays?
Gal4-VP16 FLuc: inactive; KB-V1 cytotox: inactive; MCF10A rerep: inactive; RORgamma inh: inactive; KB-3-1 tox: inactive; SW480 rereplic: inactive

What do the screens show for `Cc1ccc2c(c1)c1ncnc(N3CCOCC3)c1n2C`?
Gal4-VP16 FLuc: inactive; KB-V1 cytotox: 23µM; MCF10A rerep: inconclusive; RORgamma inh: inactive; KB-3-1 tox: inactive; SW480 rereplic: inactive

Results for C=CCn1c(SCC(C)=O)nnc1-c1cc(-c2ccccc2)sc1N ?
Gal4-VP16 FLuc: inconclusive; KB-V1 cytotox: 18.4µM; MCF10A rerep: inactive; RORgamma inh: inconclusive; KB-3-1 tox: inactive; SW480 rereplic: inactive

What do the screens show for `COc1ccccc1C(=O)Nc1nc2nc(C)c(Cc3ccccc3)c(=O)n2[nH]1`?
KB-V1 cytotox: inactive; KB-3-1 tox: inactive

How did COc1cccc2cc(C(C)N(CCCN3CCOCC3)C(=O)Nc3ccccc3)oc12 (centres undefined) do in these assays?
Gal4-VP16 FLuc: inactive; KB-V1 cytotox: inactive; MCF10A rerep: inactive; RORgamma inh: inactive; KB-3-1 tox: inactive; SW480 rereplic: inactive

How did CC12CCC=CC1=C(C=O)C1C2CCC2(C)C(O)CCC12 (centres undefined) do in these assays?
KB-V1 cytotox: inconclusive; MCF10A rerep: inconclusive; KB-3-1 tox: 18µM; SW480 rereplic: inactive

How did N/C(Cc1ccc(Cl)cc1)=N\OC(=O)c1cccc2ccccc12 do in these assays?
Gal4-VP16 FLuc: 10µM; KB-V1 cytotox: inactive; MCF10A rerep: inactive; RORgamma inh: inconclusive; KB-3-1 tox: inactive; SW480 rereplic: inconclusive

Results for CCOC(=O)CN(Cc1ccccc1)S(=O)(=O)c1ccc(NC(C)=O)cc1 ?
Gal4-VP16 FLuc: inactive; KB-V1 cytotox: 15µM; MCF10A rerep: inactive; RORgamma inh: inactive; KB-3-1 tox: inactive; SW480 rereplic: inactive

How did O=C(c1ccco1)N(Cc1ccc([N+](=O)[O-])cc1)c1ccc(Cl)cc1 do in these assays?
Gal4-VP16 FLuc: inactive; KB-V1 cytotox: inconclusive; MCF10A rerep: inactive; RORgamma inh: inconclusive; KB-3-1 tox: inactive; SW480 rereplic: inactive

How did O=[N+]([O-])c1cc([N+](=O)[O-])c2nonc2c1Nc1ccccc1O do in these assays?
Gal4-VP16 FLuc: inactive; KB-V1 cytotox: inactive; MCF10A rerep: inactive; RORgamma inh: inactive; KB-3-1 tox: inconclusive; SW480 rereplic: inactive
